Structures are written as SMILES. Screen size: about 140,000 compounds; about 2,100 (1.5%) were called active. Rule as the data show it: active = protection mostly above about 24% (no sharp cut-off); inactive = mostly below about 26%. Many of the other results were omitted from the sample, so actives are more common in it than they were.

The test in a line: blockers of measles virus-induced cell death – single point, MLSMR library, absorbance, measles RdRp inhibitor project, primary screen (AID 841). The note with it: Measles virus-infected cells, CPE protection, at 4 µM, hits give high values.
Consider `COC(=O)c1ccc(NC(=O)CSc2nnc(Cc3cccn3C)n2-c2ccc(F)cc2)cc1`, for which the protection (pct of control) was 43.4% (active).

On to `Cc1ccc(C(C)(C)C)c(OCCCCN2CCCC2)c1`, for which the protection (pct of control) was -0.18% (inactive).

`Cc1ccc(-c2nn(-c3ccccc3)cc2/C=N/NC(=O)c2ccc3c(c2)OCO3)cc1`: the protection (pct of control) is 11.1% (inactive).

On to `CCCCOc1ccc(CSC(=N)N)cc1[N+](=O)[O-]`, for which the protection (pct of control) was 23.1% (inactive).

Regarding `O=C(NNc1ccccn1)c1ccc(Cl)nc1`, the protection (pct of control) was 3.74% (inactive).

Regarding `CN1CCN(S(=O)(=O)c2ccc(NC(=O)C3CCCO3)cc2)CC1` (centres undefined), the protection (pct of control) is 28.4% (active).

`COc1ccc(CCNC(=O)C2CCN(c3nn4c(=O)cc(C)nc4s3)CC2)cc1OC`: the protection (pct of control) is 0.06% (inactive).

Take `Cc1ccc(N/C=C/C(=O)c2ccccc2)cc1C`: the protection (pct of control) is 11.4% (inactive).

Turning to `COc1ccc(OC)c(/C=N/NC(=O)CSc2nnc(C)n2-c2ccccc2)c1`, the protection (pct of control) is 6.95% (inactive).

Take `Cc1[nH]c2ccccc2c1C(=O)COC(=O)c1c(-c2ccccc2)noc1C`: the protection (pct of control) is 3.64% (inactive).

`Cc1cc(-c2ccc(/C=N/n3cnnc3)o2)c([N+](=O)[O-])cc1C`: the protection (pct of control) is 28.4% (inactive).

With `CCCCC(NS(=O)(=O)c1ccc(C)cc1)C(=O)Oc1ccc2c3c(c(=O)oc2c1)CCC3` (centres undefined), the protection (pct of control) was 9.68% (inactive).

In the case of `C/C(CC(=O)Nc1cccc(F)c1)=N\NC(=O)C(=O)NC1CCCCC1`, the protection (pct of control) is 2.76% (inactive).

`O=C(Nc1ccn(Cc2ccc(F)cc2)n1)c1ccncc1`: the protection (pct of control) was 61.8% (active).

In the case of `O=C(CN1CCCCC1)N1c2ccccc2Sc2ccc(C(F)(F)F)cc21`, the protection (pct of control) is 5.95% (inactive).

Regarding `COc1ccccc1-c1nnc(SCC(=O)Nc2cc(C)on2)o1`, the protection (pct of control) was 14.9% (inactive).

For `Cc1ccc(-c2cc(N)on2)cc1`, the protection (pct of control) is 16.5% (inactive).

As for `CC1CN(S(=O)(=O)c2ccc(C(=O)Nc3sccc3C(N)=O)cc2)CC(C)O1` (centres undefined), the protection (pct of control) is 9.47% (inactive).

For `CCNC(=S)N1CCN(C(=O)c2ccco2)CC1`, the protection (pct of control) is 9.63% (inactive).

Take `COc1ccc(NC(=O)COC(=O)Cn2c(C)nc3ccccc32)cc1OC`: the protection (pct of control) was 50.1% (active).

For `CC(=O)N1CCN(CCN=CC2=C(O)CC(C)(C)CC2=O)CC1`, the protection (pct of control) is 2.75% (inactive).

Consider `COc1ccc(-c2csc(NC(=O)COC(=O)c3ccc(Br)o3)n2)cc1`, for which the protection (pct of control) is 7.27% (inactive).

Take `COC(=O)c1ccc(C(=O)OC)c(NC(=S)N2CCN(c3cc(Cl)ccc3C)CC2)c1`: the protection (pct of control) was 6.62% (inactive).

`Cc1ccc(N=C2NC(=O)c3cccc([N+](=O)[O-])c32)cc1`: the protection (pct of control) was 8.24% (inactive).

As for `CCOCCCNC(=O)C(NC(=O)c1ccc(=O)[nH]c1)c1ccc(C)cc1` (centres undefined), the protection (pct of control) was 6.13% (inactive).

As for `CN(C(=O)c1c(Cl)cnn1C)C12CC3CC(CC(C3)C1)C2`, the protection (pct of control) is 6.9% (inactive).

Take `COc1cc(/C=C/C(=O)OCC(=O)Nc2cccc(Oc3ccccc3)c2)ccc1O`: the protection (pct of control) is 11.5% (inactive).

Take `CCOCCCNC(=O)C(NC(=O)c1ccc(=O)[nH]c1)c1ccc(Cl)cc1` (centres undefined): the protection (pct of control) was 30.2% (active).

Turning to `Cc1cccc(Nc2nc3c(S(=O)(=O)c4ccccc4)nnn3c3ccccc23)c1C`, the protection (pct of control) is 4.8% (inactive).

As for `Cc1ccnc(N2CCCC(C(=O)Nc3cc(F)ccc3C)C2)n1` (centres undefined), the protection (pct of control) was 46.4% (active).

On to `COc1ccccc1Oc1ccc(N/C=C2/CCCC2=O)cc1`, for which the protection (pct of control) was 24.8% (inactive).

Take `O=C(/C=C/Nc1ccccc1)c1cnc(-c2ccccc2)s1`: the protection (pct of control) is 62.4% (active).

Regarding `COc1cc(/C=N\NC(=O)c2nonc2N)c(OC)cc1Br`, the protection (pct of control) is 4.84% (inactive).

For the molecule `CCOC(=O)C1CCN(C(=O)/C=C/c2cc(OC)c(OC)c(OC)c2)CC1`, the protection (pct of control) was 18% (inactive).

As for `N=C(N)SCc1cccc2ccccc12`, the protection (pct of control) was 32.9% (inactive).

For the molecule `O=C(Nc1ccc2c(c1)OCCO2)C1CCCN(c2ncccn2)C1` (centres undefined), the protection (pct of control) is 7.15% (inactive).

Regarding `Cc1ccc(C)c(OCC(=O)N2CCN(C(=O)c3ccco3)CC2)c1`, the protection (pct of control) is 10.9% (inactive).

Take `COc1ccc([N+](=O)[O-])cc1NC(=O)CCc1ccccc1`: the protection (pct of control) was 101% (active).

Turning to `CS(=O)(=O)c1ccc2nc(NC(=O)C3CCCCC3)sc2c1`, the protection (pct of control) is 38.1% (active).

For the molecule `COc1ccc(C)cc1NC(=O)CSc1ccc(Cl)cc1`, the protection (pct of control) is 9.52% (inactive).

Regarding `Cc1ccc(SCCC(=O)OCC(=O)Nc2ncc(Cl)cc2Cl)cc1`, the protection (pct of control) is 25.6% (inactive).

Regarding `Cc1ccnc(NC(=O)Cn2ccc([N+](=O)[O-])n2)c1`, the protection (pct of control) is 6.33% (inactive).

In the case of `Cc1ccc(N(C(=O)C(F)(F)F)C(C(=O)NC2CCCCC2)c2ccncc2)cc1C` (centres undefined), the protection (pct of control) was 29.7% (inactive).

Turning to `Cc1cc(C)c(C2C3=C(Nc4c2c(C)nn4-c2ccccn2)c2ccccc2C3=O)c(C)c1` (centres undefined), the protection (pct of control) was 7.66% (inactive).

As to `COC(=O)Cc1ccc(OCC(=O)Nc2ccc(OC(F)(F)F)cc2)cc1`, the protection (pct of control) is 9.11% (inactive).

Regarding `CC1=C(C(=O)Nc2cc(C)ccn2)C(c2cnn(C)c2)C2=C(CC(c3ccccc3)CC2=O)N1` (centres undefined), the protection (pct of control) is 4.9% (inactive).

On to `O=C(CCl)NNc1cccc(Cl)n1`, for which the protection (pct of control) is 28.9% (active).

`C=CCn1c2ccccc2c2nnc(SCc3[nH]c(=O)[nH]c3C(=O)CCCCC(=O)OCC)nc21`: the protection (pct of control) is 14.8% (inactive).

`Cc1ccc(Cl)cc1-c1ccc(/C=N/n2cnnc2)o1`: the protection (pct of control) was 70.5% (active).

For `CCCC(=O)N1c2ccc(-c3csc(N)n3)cc2CC1C` (centres undefined), the protection (pct of control) is 79.2% (active).

As for `Cc1ccc2[nH]c(C(=O)O)c(NC(=O)c3ccccc3[N+](=O)[O-])c2c1`, the protection (pct of control) is 14.1% (inactive).

For `COc1ccc(NC(=O)Cn2c(=O)n(Cc3ccco3)c(=O)c3ccccc32)cc1`, the protection (pct of control) is 4.73% (inactive).

`NC(=O)Cc1ccc2sc(-c3ccccc3)nc2c1`: the protection (pct of control) is 30.1% (inactive).

In the case of `COC(=O)C1=CN(C)C=C(C(=O)OC)C1c1ccc(Cl)cc1Cl`, the protection (pct of control) was 4.66% (inactive).

For the molecule `Cc1ccnc(N2CCC(C(=O)NC3CCCCCC3)CC2)n1`, the protection (pct of control) is 6.88% (inactive).

As for `CN(C)CCOC(=O)C(c1ccccc1)C1(O)CCCC1` (centres undefined), the protection (pct of control) was 2.07% (inactive).

For `CCOC(=O)c1c(-c2ccc(C)cc2C)csc1NC(=O)CSc1nnnn1C`, the protection (pct of control) was 37% (active).

In the case of `O=C(N/N=C\c1ccc(Br)cc1)c1ccc(Cn2cccn2)o1`, the protection (pct of control) was 5.4% (inactive).

As for `Cc1ccc(C)c(NC(=O)CSc2nnc(Cc3cccn3C)n2-c2ccc(F)cc2)c1`, the protection (pct of control) was 21.3% (inactive).

Consider `CCn1c(O)c(N=NC(=O)c2cccc(S(=O)(=O)N3CCCCC3)c2)c2ccccc21`, for which the protection (pct of control) is 28.2% (inactive).

`Cc1ccc(/C=N\n2c(-c3ccccc3)n[nH]c2=S)s1`: the protection (pct of control) was 8.39% (inactive).

Turning to `O=C(OCC(O)C(O)COC(=O)c1ccccc1)c1ccccc1` (centres undefined), the protection (pct of control) was 37.5% (active).

With `Cc1nn(-c2ccccc2)c(Cl)c1C(=O)Nc1ccccc1`, the protection (pct of control) was 5.22% (inactive).

With `CCCCCCCCCOC1OC(CO)C(O)C(O)C1NC(C)=O` (centres undefined), the protection (pct of control) was 19.9% (inactive).

For the molecule `O=C(NC(CC(=O)N1CCN(c2ccccc2)CC1)c1ccccc1)c1ccccc1Cl` (centres undefined), the protection (pct of control) is 5.39% (inactive).

For `CC(C)(C)C1CCC(=NNC(=O)c2ccc(Br)o2)CC1` (centres undefined), the protection (pct of control) is 3.96% (inactive).

Consider `Oc1ccccc1/C=N/n1c(-c2cccs2)n[nH]c1=S`, for which the protection (pct of control) is 36.6% (active).

Take `CCOc1cc(C(=O)Nc2c(C)ccc3nsnc23)cc(OCC)c1OCC`: the protection (pct of control) was 37.8% (active).

Turning to `CCC1S/C(=N/N=C/c2ccco2)NC1=O` (centres undefined), the protection (pct of control) is 7.36% (inactive).

For `O=C(/C=C/c1ccc2c(c1)OCO2)NCc1ccc(F)cc1`, the protection (pct of control) is 5.86% (inactive).

In the case of `COC(=O)c1ccc(NCC(=O)c2ccccc2)cc1`, the protection (pct of control) was 2.68% (inactive).

Turning to `Cc1ccc(C)c(NC(=O)CSc2nc3c(oc4ccccc43)c(=O)n2-c2ccccc2)c1`, the protection (pct of control) is 11.7% (inactive).

On to `CC(Oc1ccccc1F)C(=O)NN` (centres undefined), for which the protection (pct of control) was 17.6% (inactive).

As for `O=C(COc1ccc(/C=N/NC(=O)c2ccc(O)cc2)cc1)Nc1ccc([N+](=O)[O-])cc1`, the protection (pct of control) is 40.1% (active).

On to `CCCc1cc(=O)n2[nH]c(SCc3ccccc3)nc2n1`, for which the protection (pct of control) was 90% (active).

`CC(C)C(C)(C#N)NC(=O)CSc1nc2scc(-c3ccccc3)c2c(=O)[nH]1` (centres undefined): the protection (pct of control) was 8.49% (inactive).

`CCc1cc(-c2n[nH]c(=S)n2CC(C)C)cs1`: the protection (pct of control) was 1.82% (inactive).

On to `CCCCCCOC(=O)NCC(O)c1ccccc1` (centres undefined), for which the protection (pct of control) was 31.3% (active).

For `COC(=O)c1c(NC(=O)CN2CCN(S(=O)(=O)c3ccccc3[N+](=O)[O-])CC2)sc2c1CCC(C)C2` (centres undefined), the protection (pct of control) is 1.76% (inactive).

Consider `COc1ccc(NC(=O)CN2C(=O)C(c3ccccc3)=NC23CCCCCC3)cc1OC`, for which the protection (pct of control) is 12% (inactive).

Take `CCOC(=O)CNC(=O)CSc1nnnn1-c1cc(C)ccc1C`: the protection (pct of control) was 4.67% (inactive).

`CCOc1ccc(-c2n[nH]c(=S)n2/N=C/c2cc3c(cc2[N+](=O)[O-])OCO3)cc1`: the protection (pct of control) is 2.01% (inactive).

Consider `CCOC(=O)c1sc(NC(=O)CSc2ncccn2)c(C#N)c1C`, for which the protection (pct of control) was 12.3% (inactive).

As for `Cc1ccc(-n2c(SCC(=O)Nc3ncc(Cl)cc3Cl)nc3ccccc32)cc1`, the protection (pct of control) is 45.3% (active).

As for `CCCCNS(=O)(=O)c1ccc2nc(SCC(=O)Nc3cc(C)cc(C)c3)[nH]c2c1`, the protection (pct of control) is 6.86% (inactive).

For the molecule `O=C(C1CCCO1)N1CCN(C(=S)Nc2cccc(Cl)c2)CC1` (centres undefined), the protection (pct of control) is 19.2% (inactive).

In the case of `CCc1cccc(NC(=O)CCC(=O)O)c1`, the protection (pct of control) is 4.18% (inactive).

For `COc1ccc(F)cc1S(=O)(=O)Nc1ccc2c(c1)OCO2`, the protection (pct of control) is 5.59% (inactive).

Regarding `CCOC(=O)c1c(NC(=S)NC(=O)c2ccco2)sc2c1CCCC2`, the protection (pct of control) is 37% (inactive).

With `Cc1cccc(OCCNC(=S)NC(=O)c2cccnc2)c1`, the protection (pct of control) is 16.7% (inactive).

As to `CCCCc1cc2c(s1)CCCC/C2=N/O`, the protection (pct of control) is 5.03% (inactive).

With `Cc1cccc(-n2c(SCC(N)=O)nc3c(c2=O)C2(CCCCC2)Cc2ccccc2-3)c1`, the protection (pct of control) is 29.9% (active).

Regarding `CC(=O)COc1ccc2c(-c3ccccc3)cc(=O)oc2c1`, the protection (pct of control) is 68.7% (active).

As to `O=[N+]([O-])c1ccc(NCCCO)c(C(F)(F)F)c1`, the protection (pct of control) was 10.7% (inactive).
